# Laboratory results reported in the supplement of paper PMC12494721.
# Where a name gives a salt, the structure may show the parent alone.
# What was measured:
# Details in all cases: incubation time: 27 h, anaerobic, 37 °C;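 for the amine columns active = adjusted P below 0.05 in both replicates with a change the same way and a mean fold change under 0.8 or over 1.25; inactive = the rest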
# [1] = tested on: Clostridium sporogenes DSM 1664; test: growth (OD595) fold change vs plate DMSO controls (fold change (ratio)); higher = more growth
# Procedure, shortened: (§1)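 The 96-well mGAM cultures had been kept anaerobic for 27 h at 37 °C before being shaken and read at 595 nm. Blank subtraction, compound background correction with 20 µM compound solutions in water, and a calibration factor of 5 turned the readings into OD. Growth is given as the fold change versus the median of plate DMSO controls. Fold changes above 1.5 were set to NA, and the values are means of 2 biological replicates.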
# Escherichia coli IAI1 [2] = test: as above
# Procedure, shortened: as §1
# [3] = tested on: Klebsiella aerogenes DSM 30053; test: as above
# Procedure, shortened: as §1
# [4] = tested on: Ruminococcus gnavus DSM 108212; test: as above
# Procedure, shortened: as §1
# [5] = tested on: Klebsiella aerogenes DSM 30053; test: fold change of Histamine concentration vs plate DMSO controls (fold change (ratio)); higher = more amine produced, active = hit call of the paper (significant change in both replicates, either direction)
# Procedure, shortened: (§2)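 Amine values are fold changes relative to DMSO-only wells on the same plate. They derive from 27 h, 37 °C anaerobic mGAM cultures of four gut bacterial strains in 80 µL wells, dosed at 20 µM final, or 50 µM final for sweeteners. Extraction of the whole culture, LC–triple-quadrupole MS in dynamic MRM mode, external calibration curves and within-batch drift correction were used, with 2 biological replicates averaged.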
# [6] = tested on: Clostridium sporogenes DSM 1664; test: fold change of Tryptamine concentration vs plate DMSO controls (fold change (ratio)); higher = more amine produced, active = hit call of the paper (significant change in both replicates, either direction)
# Procedure, shortened: as §2
# [7] = tested on: Ruminococcus gnavus DSM 108212; test: as above
# Procedure, shortened: as §2
# Escherichia coli IAI1 [8] = test: fold change of Putrescine concentration vs plate DMSO controls (fold change (ratio)); higher = more amine produced, active = hit call of the paper (significant change in both replicates, either direction)
# Procedure, shortened: as §2
# [9] = tested on: Klebsiella aerogenes DSM 30053; test: as above
# Procedure, shortened: as §2
# Escherichia coli IAI1 [10] = test: fold change of Cadaverine concentration vs plate DMSO controls (fold change (ratio)); higher = more amine produced, active = hit call of the paper (significant change in both replicates, either direction)
# Procedure, shortened: as §2
# [11] = tested on: Klebsiella aerogenes DSM 30053; test: as above
# Procedure, shortened: as §2
# [12] = tested on: Ruminococcus gnavus DSM 108212; test: fold change of 2-Phenylethylamine concentration vs plate DMSO controls (fold change (ratio)); higher = more amine produced, active = hit call of the paper (significant change in both replicates, either direction)
# Procedure, shortened: as §2
SMILES,growth [1],growth (Escherichia coli IAI1 [2]),growth [3],growth [4],fold change of Histamine concentration [5],fold change of Tryptamine concentration [6],fold change of Tryptamine concentration [7],fold change of Putrescine concentration (Escherichia coli IAI1 [8]),fold change of Putrescine concentration [9],fold change of Cadaverine concentration (Escherichia coli IAI1 [10]),fold change of Cadaverine concentration [11],fold change of 2-Phenylethylamine concentration [12]
CCCNC(C)C(=O)Nc1c(C)csc1C(=O)OC (stereo not drawn) [Articaine hydrochloride] (20 µM),0.923,1.08,1.03,1.12,0.917 (inactive),1.06 (inactive),1.06 (inactive),0.985 (inactive),0.992 (inactive),0.966 (inactive),1.01 (inactive),1.09 (inactive)
COC1=C(OC)C(=O)C(CCCCCCCCCCO)=C(C)C1=O [Idebenone] (20 µM),1.18,1,1.01,0.839,1.06 (inactive),1.02 (inactive),1.06 (inactive),0.947 (inactive),1.01 (inactive),1.05 (inactive),1.08 (inactive),1.17 (inactive)
CNC(=C[N+](=O)[O-])NCCSCc1ccc(CN(C)C)o1 [Ranitidine hydrochloride] (20 µM),1.07,1.01,1.07,1.47,0.953 (inactive),1.05 (inactive),0.99 (inactive),0.996 (inactive),1.01 (inactive),1.03 (inactive),1.02 (inactive),0.984 (inactive)
O=C1NCC2(CCN(CCc3ccccc3)CC2)O1 [Fenspiride hydrochloride] (20 µM),1.08,0.982,1.05,1.03,0.89 (inactive),1.02 (inactive),1.03 (inactive),0.98 (inactive),0.973 (inactive),0.994 (inactive),1.02 (inactive),0.988 (inactive)
COC(=O)[C@@H]1[C@H]2C[C@H]3c4[nH]c5ccccc5c4CCN3C[C@@H]2CC[C@@H]1O [Yohimbine hydrochloride] (20 µM),1.02,1.06,1.04,0.793,0.982 (inactive),1.03 (inactive),1.01 (inactive),1.05 (inactive),1.01 (inactive),0.989 (inactive),1.02 (inactive),1.01 (inactive)
O=C1CN(/N=C/c2ccc(-c3ccc([N+](=O)[O-])cc3)o2)C(=O)N1 [Dantrolene sodium salt] (20 µM),1.04,0.986,0.993,0.79,0.984 (inactive),0.968 (inactive),1.01 (inactive),0.991 (inactive),0.979 (inactive),1.06 (inactive),0.99 (inactive),0.939 (inactive)
CC1(C)NC(=O)N(c2ccc([N+](=O)[O-])c(C(F)(F)F)c2)C1=O [Nilutamide] (20 µM),0.998,1.02,0.999,0.98,1.05 (inactive),0.955 (inactive),0.957 (inactive),1.1 (inactive),1.01 (inactive),0.987 (inactive),0.995 (inactive),0.981 (inactive)
CN1CCCN=C1/C=C/c1cccs1 [Pyrantel tartrate] (20 µM),1.14,1.04,1.1,1.04,0.952 (inactive),1.02 (inactive),1.08 (inactive),1.04 (inactive),1 (inactive),1.03 (inactive),1.02 (inactive),1.01 (inactive)
COc1c(N2CCNC(C)C2)c(F)cc2c(=O)c(C(=O)O)cn(C3CC3)c12 (stereo not drawn) [Gatifloxacin] (20 µM),0.0115,0.0496,0.235,0.0125,0.285 (active),0.0452 (active),0.226 (active),0.888 (inactive),1.02 (inactive),0.264 (active),0.97 (inactive),0.226 (active)
CCOCCn1c(N2CCCN(C)CC2)nc2ccccc21 [Emedastine difumarate] (20 µM),1.08,1.02,1.03,0.971,0.993 (inactive),0.994 (inactive),1.02 (inactive),0.991 (inactive),1.01 (inactive),1 (inactive),0.999 (inactive),1.05 (inactive)
C=CCOc1ccc(CC(=O)O)cc1Cl [Alclofenac] (20 µM),0.943,1.06,0.98,1,0.998 (inactive),1.05 (inactive),1.05 (inactive),1.02 (inactive),0.974 (inactive),0.97 (inactive),0.991 (inactive),1.09 (inactive)
CCCSc1ccc2[nH]c(NC(=O)OC)nc2c1 [Albendazole] (20 µM),0.989,1.01,1.05,0.661,1.09 (inactive),0.961 (inactive),1.07 (inactive),1.01 (inactive),1.02 (inactive),0.982 (inactive),1.01 (inactive),1.13 (inactive)
N[C@@H]1CONC1=O [D-cycloserine] (20 µM),0.977,0.973,1.09,0.926,0.897 (inactive),0.958 (inactive),0.931 (inactive),1 (inactive),1.03 (inactive),1.02 (inactive),1.05 (inactive),0.868 (inactive)
NS(=O)(=O)c1cc2c(cc1Cl)NC(C(Cl)Cl)NS2(=O)=O (stereo not drawn) [Trichlormethiazide] (20 µM),1.14,1.08,1.01,1.07,1.05 (inactive),1.05 (inactive),1.03 (inactive),1.11 (inactive),1.02 (inactive),1.03 (inactive),0.984 (inactive),1.01 (inactive)
Cc1cc(NS(=O)(=O)c2ccc(N)cc2)no1 [Sulfamethoxazole] (20 µM),1.01,1.11,1.06,0.913,1.12 (inactive),0.999 (inactive),1.01 (inactive),1.13 (inactive),1.03 (inactive),0.911 (inactive),1 (inactive),0.978 (inactive)
N[C@@H](CCC(=O)N[C@@H](CS)C(=O)NCC(=O)O)C(=O)O [Glutathione] (20 µM),1.1,1.04,1.04,1.22,0.965 (inactive),1.1 (inactive),1.01 (inactive),1.04 (inactive),1.01 (inactive),1.03 (inactive),1.01 (inactive),1.02 (inactive)
OCC1(O)OC[C@@H](O)[C@@H](O)[C@H]1O (stereo partly drawn) [Psicose] (50 µM),1.08,1.01,1.03,1.03,1.03 (inactive),0.991 (inactive),0.992 (inactive),1.04 (inactive),1.04 (inactive),0.967 (inactive),1.01 (inactive),0.942 (inactive)
CN(C)CCOC(c1ccccc1)c1ccccc1 [Diphenhydramine hydrochloride] (20 µM),0.881,0.994,0.974,1.25,1 (inactive),1.05 (inactive),0.945 (inactive),0.962 (inactive),0.996 (inactive),0.98 (inactive),0.985 (inactive),0.914 (inactive)
Nc1c2c(nc3ccccc13)CCCC2 [Tacrine hydrochloride] (20 µM),0.896,0.951,0.932,0.696,1.05 (inactive),1.03 (inactive),1.12 (inactive),0.945 (inactive),0.94 (inactive),1.04 (inactive),1.15 (inactive),1.32 (active)
NCCc1ccc(O)c(O)c1 [Dopamine hydrochloride] (20 µM),0.979,1.06,1.03,0.996,1.06 (inactive),0.994 (inactive),1.03 (inactive),0.967 (inactive),0.996 (inactive),0.959 (inactive),0.987 (inactive),1.05 (inactive)
COC(=O)[C@H](Cc1ccccc1)NC(=O)[C@H](CC(=O)O)NCCCc1ccc(OC)c(O)c1 [Advantame] (50 µM),0.941,0.94,0.999,0.968,1 (inactive),0.973 (inactive),0.899 (inactive),0.932 (inactive),1.02 (inactive),1.04 (inactive),0.996 (inactive),0.9 (inactive)
COc1c(O)cc2c(c1O)[C@@H]1O[C@H](CO)[C@@H](O)[C@H](O)[C@H]1OC2=O [Bergenin] (20 µM),0.966,1.05,1.11,1.05,0.891 (inactive),1.01 (inactive),1.06 (inactive),0.97 (inactive),0.997 (inactive),0.93 (inactive),1.03 (inactive),1.05 (inactive)
CC(C)c1ccc2oc3nc(N)c(C(=O)O)cc3c(=O)c2c1 [Amlexanox] (20 µM),0.911,1.2,1.05,0.857,0.877 (inactive),1.07 (inactive),1.03 (inactive),1.1 (inactive),0.984 (inactive),0.957 (inactive),1.03 (inactive),1.02 (inactive)
O=C(O)CN(CCN(CC(=O)O)CC(=O)O)CCN(CC(=O)O)CC(=O)O [Pentetic acid] (20 µM),1.27,1.04,1.04,1.05,1.08 (inactive),1.02 (inactive),1.01 (inactive),0.998 (inactive),1.02 (inactive),0.992 (inactive),0.989 (inactive),0.997 (inactive)
